The source made the active and inactive calls. Calls follow the shape of the full dose curve.

The assay is described as follows: Confirmation Concentration-Response Assay for Inhibitors of the Schistosoma mansoni Redox Cascade. The settings on record: S. mansoni TGR/Prx2 coupled, NADPH fluorescence kinetics. The source says: NIH Molecular Libraries Screening Centers Network [MLSCN] NIH Chemical Genomics Center [NCGC] MLSCN Grant: MH076449-01 Assay Provider: Prof David Williams, Illinois State University This is a confirmation assay for PubChem BioAssay AID 448. Schistosoma mansoni, a causative agent of schistosomiasis, resides in the bloodstream of their host up to 30 years without being eliminated by the host immune attack. One proposed survival mechanism is the production of an antioxidant "firewall" that neutralizes the oxidative assault of the host's immune attack. Schistosoma mansoni peroxiredoxins (Prx) are important parasite antioxidant proteins that play a crucial role in redox balance mechanisms. […] First, the proteins are essential for the parasite survival. […] Third, the protein(s) is amenable for study at the molecular level and can be produced in bacteria in large quantities, in soluble and active form. Inhibition of Prx activity was screened in a coupled-enzyme format with reducing equivalents being transferred from NADPH to […] via thioredoxin/glutathione reductase (TGR)-catalyzed reaction, then from thioredoxin to hydrogen peroxide via Prx-catalyzed electron transfer. A decrease in the fluorescence intensity of NADPH was used to measure the enzyme activity. Purified S. mansoni TGR and Prx were provided by Professor David L. Williams, Illinois State University.
Buffer: 100 mM phosphate buffer, pH 7.4, 10 mM EDTA, 0.01% Tween-20. […] 100 uM NADPH/25 nM TGR/700 uM GSH/50 nM Prx2 mixture in columns 1, 2, 5-48. Titration of control potassium antimonyl tartrate (PAT, from 1 mM, then 1:5) pin-transferred to lower half of column 2. Column 1 and upper half of column 2 are neutral (100% activity). Assay Steps: Three uL of reagents were dispensed to 1536-well Greiner black plates. Compounds and controls (20 nL) were transferred via Kalypsys PinTool. The plates were incubated for 15 min at room temperature, and then a 1 uL aliquot of 400 uM NADPH/700 uM GSH was added, immediately followed by a 1uL aliquot of 2.5 mM H2O2 (to start the reaction). The plate was transferred to ViewLux (Perkin-Elmer) High-throughput CCD imager where kinetic measurements (every 30 sec, for a total of 8 min) of NADPH fluorescence were taken using 365 nm excitation/450 nm emission filter set. During dispense, enzyme-containing reagent bottles were kept submerged into 4 deg C water bath to minimize degradation.
Turning to `CCOC(=O)C(C(=O)OCC)c1cc(Br)c2noc3c2c1C(=O)c1ccccc1-3`, the call was inactive.

With `CC1=CC(=O)NP(=O)(Oc2ccc3ccccc3c2)N1` (stereo not drawn), the Potency is 120 nM (active).

As to `CN1C(=O)c2cccc3cccc1c23`, the compound was called inactive.

As to `Cc1cc2cc(CN(CCCN3CCCC3=O)S(=O)(=O)c3ccc(F)cc3)c(=O)[nH]c2cc1C`, the compound was classed as inactive.

For `O=C1c2cccc3cccc(c23)N1Cc1ccccc1`, the compound was classed as inactive.

As for `COc1ccc(S(=O)(=O)N(Cc2cc3ccc(OC)cc3[nH]c2=O)C[C@H]2COCCO2)cc1`, the Potency was 66300 nM (active).

For the compound `CCCCOc1cc(Br)c2noc3c2c1C(=O)c1ccccc1-3`, the Potency is 800 nM (active).

Regarding `COc1ccc(C(=O)c2no[n+]([O-])c2C(=O)c2ccc(OC)cc2)cc1`, the Potency was 4670 nM (active).

Regarding `COc1ccc2cc(CN(C[C@H]3COCCO3)S(=O)(=O)c3ccc(Cl)cc3)c(=O)[nH]c2c1`, the outcome was inactive.

For the compound `CCOc1ccc(OP2(=O)NC(=O)C=C(C)N2)cc1` (stereo not drawn), the Potency is 180 nM (active).

As for `CC1=CC(=O)NP(=O)(Oc2ccccc2)N1` (stereo not drawn), the Potency is 2030 nM (active).

Regarding `CCOCN1C(=O)c2cccc3cccc1c23`, the outcome was inactive.

As to `COc1ccc2cc(CN(C[C@H]3COCCO3)S(=O)(=O)c3ccccc3)c(=O)[nH]c2c1`, the compound was classed as inactive.

On to `Cc1conc1C(=O)c1no[n+]([O-])c1C(=O)c1nocc1C`, for which the result was inactive.

As to `O=C(c1ccco1)c1no[n+]([O-])c1C(=O)c1ccco1`, the Potency is 1520 nM (active).

As to `Cc1cc(C)c2cc(CN(CC3COCCO3)S(=O)(=O)c3ccc(Cl)cc3)c(=O)[nH]c2c1` (stereo not drawn), the compound was classed as inactive.

As to `COc1ccc(S(=O)(=O)N(CCCN2CCCC2=O)Cc2cc3c(C)ccc(C)c3[nH]c2=O)cc1`, the Potency was 50100 nM (active).

For `CCN1C(=O)c2cccc3cccc1c23`, the compound was called inactive.

`CC1=CC(=O)NP(=O)(Oc2ccc(Cl)cc2)N1` (stereo not drawn): the Potency is 420 nM (active).

Take `O=C(c1cccs1)c1no[n+]([O-])c1C(=O)c1cccs1`: the Potency was 1480 nM (active).

On to `Cc1ccc(S(=O)(=O)N(CCCN2CCCC2=O)Cc2cc3c(C)ccc(C)c3[nH]c2=O)cc1`, for which the result was inactive.

With `COC(=O)C(C(=O)OC)c1cc(Br)c2noc3c2c1C(=O)c1ccccc1-3`, the Potency is 120 nM (active).

In the case of `O=P(Nc1ccccc1F)(c1ccccc1)c1nc2ccccc2s1` (stereo not drawn), the Potency is 23900 nM (active).

The record behind these values is PubChem BioAssay AID1011 (National Center for Advancing Translational Sciences (NCATS), 2008).
